Potency, outcome and max response data for 16 compounds are collected here from PubChem BioAssay (NCATS).

Records with an inconclusive call do not appear. Unmarked numbers belong to inactive results. Active and inactive are the calls of the source. The call rests on the fitted dose curve; in most records, active means well fitted inhibition curve with a large enough effect; inconclusive means small, poorly fitted or top-dose-only effect; inactive means flat fitted curve, though single readings scatter. Where a SMILES comes first, the peptide text is derived from it. The star is where a group is joined. AFC = O=c1cc(C(F)(F)F)c2ccc(N*)cc2o1

Experiment in all cases: Cytotoxic Profiling of Annotated Libraries Using Quantitative High-Throughput Screening (AID 1296008); further: nearly all actives have a fitted effect of over 60% in size
Conditions in all cases: Five cell lines viability, CellTiter-Glo ATP luminescence, 48-72 h; max response: stronger effect = lower value

In one assay the test system is CRL-7250. A digest of the protocol:
(§1)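 Compounds were pin-transferred onto cells and incubated 48 or 72 hr at 37 degree Celsius, 95% humidity. CellTiter-Glo was added, plates sat 10 min at room temperature, then ATP-coupled luminescence was imaged as the viability read-out.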

Another assay deals with HEK293. Summed up:
as §1

The next assay concerns HaCat. Summed up: as §1
A further assay has as its system KB-3-1. Summed up: as §1
The next assay deals with NIH3T3. Summed up: as §1
On the % scale 0 is the no-effect control and ±100 the full control effect; potency means the concentration at half of the fitted maximal effect.

With `CN1CCN(C2CCC(n3cc(-c4ccc(Oc5ccccc5)cc4)c4c(N)ncnc43)CC2)CC1` (stereo not given), the Potency was 5.8 µM (active) in the assay with CRL-7250; 18.4 µM (active) with HEK293; 1.03 µM (active) in the assay on HaCat; 20.6 µM (active) in the assay on KB-3-1; 0.326 µM (active) with NIH3T3.
In the case of `CC(=O)N[C@@H](Cc1c[nH]c2ccccc12)C(=O)N[C@@H](CCC(=O)O)C(=O)N[C@@H](Cc1cnc[nH]1)C(=O)N[C@@H](CC(=O)O)C(=O)Nc1ccc2c(C(F)(F)F)cc(=O)oc2c1` (Ac-WEHD-{AFC}), the result in the assay on CRL-7250 and in the assay with KB-3-1 was inactive. Further, the max response in the assay on HEK293 is -1.72%; in the assay on HaCat, -11.3%; in the assay with NIH3T3, 0.286%.
With `CC(C)=CCCC1(C)C=Cc2c(c(C)cc3c2[nH]c2ccccc23)O1` (stereo not given), the max response in the assay on CRL-7250 was -19.1%; with HEK293, -24.1%; in the assay on HaCat it was 3.9%; in the assay with KB-3-1 it was 6.53%; in the assay on NIH3T3, -4.99%.
Consider `C=C1CC[C@H]2[C@@](C)(CCC(O)[C@@]2(C)CO)[C@@H]1CCC1=CCOC1=O` (stereo not given in full), for which the max response with CRL-7250 was 0.497%; in the assay with HEK293, 3.62%; in the assay on HaCat, -3.43%; in the assay on KB-3-1 it was -26.3%; with NIH3T3, -1.37%.
In the case of `COc1cc2c(cc1O)[C@H](c1ccc(O[C@@H]3O[C@H](CO)[C@@H](O)[C@H](O)[C@H]3O)c(OC)c1)[C@@H](CO)[C@](O)(CO)C2`, the max response is 4.77% in the assay with CRL-7250, 2.27% in the assay on HEK293, -2.06% in the assay with HaCat and 2.92% in the assay with NIH3T3. The compound was called inactive in the assay on KB-3-1.
For the compound `CC(C)(O)C1CCC(C)(C2CCC3(C)C4CCC5C(C)(C(=O)OC6OC(CO)C(O)C(O)C6O)C(O)CC(O)C56CC46CCC23C)O1` (stereo not given), the compound was called inactive in the assay with CRL-7250 and in the assay with HaCat. The max response in the assay with HEK293 was 0.689%; in the assay with KB-3-1 it was -9.11%; with NIH3T3 it was -1.85%.
As for `C=C[C@H]1[C@H](O[C@@H]2O[C@H](CO)[C@@H](O)[C@H](O)[C@H]2O)OC=C(C(=O)OC)[C@H]1C[C@@H]1c2cc(O)c(O)cc2CCN1C(C)=O`, the max response in the assay on CRL-7250 was -23.5%; in the assay with HEK293, 2.33%; in the assay on HaCat, 3.48%; in the assay with KB-3-1 it was -1.92%; in the assay on NIH3T3 it was -10.7%.
As to `CCCn1c(=O)c2[nH]c(-c3ccc(OCC(=O)O)cc3)nc2n(CCC)c1=O`, the max response in the assay with CRL-7250 is 3.25%; with HEK293, -2.68%; in the assay on HaCat, -4.84%; with NIH3T3 it was -3.27%. Besides, the result in the assay on KB-3-1 was inactive.
Consider `OC[C@H]1O[C@@H](OC[C@H]2O[C@@H](OC/C=C/c3ccccc3)[C@H](O)[C@@H](O)[C@@H]2O)[C@@H](O)[C@@H]1O`, for which the max response was 0.699% with CRL-7250, 4.4% in the assay on HEK293, -0.518% with HaCat and 2.42% in the assay on NIH3T3. Moreover, the compound was classed as inactive with KB-3-1.
Take `C=C1C[C@]23C[C@H]1CC[C@H]2[C@@]12CC[C@H](O)[C@@](C)(C(=O)O1)[C@H]2[C@@H]3C(=O)O`: the max response in the assay on CRL-7250 was -11.3%; with HEK293, -4.65%; in the assay on HaCat it was -1.9%; with KB-3-1, 6.55%; in the assay with NIH3T3, 3.45%.
For the compound `O=C(CCCCN1CCOCC1)Nc1ccc(-c2cccnc2)cc1`, the max response in the assay on CRL-7250 is -12%; with HEK293, 0.956%; in the assay with HaCat, -1.44%; with KB-3-1, 3.7%; in the assay on NIH3T3, 4.47%.
For `CC(=O)O[C@@H]1c2c3c(cc(O)c2C(=O)O[C@@H]1C)O[C@@]1(C)[C@@H](O)C[C@H]2C(C)(C)C(=O)C=C[C@]2(C)[C@@H]1C3`, the max response with CRL-7250 is -27.6%; in the assay on HEK293, -27.5%; in the assay with HaCat, 3.68%; in the assay on NIH3T3 it was -3.36%. For the same compound, the compound was classed as inactive with KB-3-1.
In the case of `COc1cc2c(cc1OC)-c1[nH]nc(Nc3cccc(F)c3)c1C2`, the Potency with CRL-7250 was 0.461 µM (active); in the assay with HEK293 it was 0.13 µM (active); in the assay with HaCat it was 0.0731 µM (active); in the assay on KB-3-1 it was 0.164 µM (active); in the assay with NIH3T3 it was 0.731 µM (active).
On to `C/C1=C\C[C@]2(C)C(=O)C(O)=C([C@H](C)CO)[C@H]2C/C=C(\C)[C@@H](O)CC/C(C)=C/CC1`, for which the max response in the assay on CRL-7250 is 3.52%; with HEK293 it was 2.1%; in the assay on HaCat, 0.087%; in the assay with KB-3-1, 0.384%; in the assay with NIH3T3, -2.65%.
Take `CC(C)CN(C[C@@H](O)[C@H](Cc1ccccc1)NC(=O)O[C@@H]1CO[C@H]2OCC[C@H]21)S(=O)(=O)c1ccc(N)cc1`: the max response with CRL-7250 was 4.36%; in the assay with HEK293 it was -6.82%; with HaCat, -6.53%; with KB-3-1, -3.21%; in the assay with NIH3T3 it was -1.09%.
With `OC[C@H]1O[C@@H](O[C@H]2[C@H](OCCc3ccccc3)O[C@H](CO)[C@@H](O)[C@@H]2O)[C@H](O)[C@@H](O)[C@@H]1O`, the compound was called inactive in the assay on CRL-7250. Besides, the max response in the assay on HEK293 was -0.444%; in the assay with HaCat, -12%; in the assay on KB-3-1 it was 5.74%; with NIH3T3 it was -1.68%.
